# Data published in article PMC7819943, “Rice protein-binding microarrays: a tool to detect cis-acting elements near promoter regions in rice”.
# The full ranking holds about 39,000 sequences; the median of “fluorescence intensity (a.u.)” is about 4,300, and the highest 2% start at about 39,000. Only a selection was taken, and the highest values are over-represented in it overall.
# Target: T1, OsSMF1 (Oryza sativa, UniProt Q6ZLB0 1-436)
# T1 sequence: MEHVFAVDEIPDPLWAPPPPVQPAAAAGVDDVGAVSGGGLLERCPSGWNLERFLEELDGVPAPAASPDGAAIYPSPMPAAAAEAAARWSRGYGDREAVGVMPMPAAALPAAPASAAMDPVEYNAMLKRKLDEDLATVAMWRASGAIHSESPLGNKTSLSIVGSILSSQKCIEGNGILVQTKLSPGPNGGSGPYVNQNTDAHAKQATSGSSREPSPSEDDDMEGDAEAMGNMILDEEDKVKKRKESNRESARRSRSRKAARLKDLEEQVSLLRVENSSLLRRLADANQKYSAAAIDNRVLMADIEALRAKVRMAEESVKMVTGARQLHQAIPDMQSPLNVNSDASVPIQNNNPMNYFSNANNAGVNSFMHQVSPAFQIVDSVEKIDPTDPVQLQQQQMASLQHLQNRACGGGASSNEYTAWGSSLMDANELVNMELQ
# Test: protein-binding microarray (RPBM); PBS, 2% BSA, 51.3 ng/ul salmon testes DNA, 50 uM zinc acetate, 200 nM TF, 25 C, 1 h; high values mean tight binding
# Details: protein: recombinant; tags: N-terminal polyhistidine and DsRed monomer fusion (pET32a); chain copies: 2; label: CyDye5-dUTP incorporated in the synthesized complementary strand; 3' TTTTT single-stranded linker to array surface; dsDNA, one strand shown
# Outline: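 Per-feature fluorescence intensity (arbitrary units), read on an Axon 4000B scanner, is the binding signal. Transcription factors carrying an N-terminal polyhistidine tag and DsRed fusion were expressed in E. coli BL21-CodonPlus and purified on Ni–NTA. A custom Agilent array, made double-stranded by primer extension with Cy5-dUTP and blocked with 2% BSA, was incubated with 200 nM protein in PBS, 2% BSA, salmon testes DNA and 50 µM zinc acetate at 25 °C for 1 h and then washed.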
row,Sequence,binding signal
1,GGCAGGCTTGCACACAGGTGCAAAGATACGTGTGGCAGACCGGAGTCACCTAGTGCAG,3240 fluorescence intensity (a.u.)
2,TCGTCCGATCCCCTAGCGTGGCCACCGATCCGCCCGTCCCCGGAGTCACCTAGTGCAG,3230 fluorescence intensity (a.u.)
3,CACACCTGACACAACACTTACACATCATACCAGAAGAAAACGGAGTCACCTAGTGCAG,3210 fluorescence intensity (a.u.)
4,ATAGCCCAACTCGAATCAATCCACGTCTCCACCGTTCATCCGGAGTCACCTAGTGCAG,3360 fluorescence intensity (a.u.)
5,CAAGGGAGGAGGGAGAAAGAAAAGGATGGGAGATTTGCTCCGGAGTCACCTAGTGCAG,3290 fluorescence intensity (a.u.)
6,ATAAATTTGGACGCATCCCAAAATTCGGCAAACATATGACCGGAGTCACCTAGTGCAG,39200 fluorescence intensity (a.u.)
7,CGCAGCCCGAGCCCGCCGTATTCCACGTCGACGCTGTCGTCGGAGTCACCTAGTGCAG,5720 fluorescence intensity (a.u.)
8,CAAGTACCCAACCCGCGTCGTCATCGTCGTCTTCCTACTTCGGAGTCACCTAGTGCAG,5510 fluorescence intensity (a.u.)
9,CGCCACCGTCACCGACCGCGCGCGCACGCACGCACACTCCCGGAGTCACCTAGTGCAG,3390 fluorescence intensity (a.u.)
10,GCCACACCCACACTGACACACATATACAAGCCAGAGAGATCGGAGTCACCTAGTGCAG,3280 fluorescence intensity (a.u.)
11,GTTAACAGTAAGTTATTCTTTGAACTCCATATATTTGTTCCGGAGTCACCTAGTGCAG,3440 fluorescence intensity (a.u.)
12,GCGGTCGGGCCGGCCCAGGAAATACCAGGCGACGTGGCGGCGGAGTCACCTAGTGCAG,8410 fluorescence intensity (a.u.)
13,CGGAGGGATTCGATTTGGAAGGAATTGGATTCGGAGTTGACGGAGTCACCTAGTGCAG,33200 fluorescence intensity (a.u.)
14,ACGTCCACGAGTCCATGTCATGACACACCCCAAGTTGCTGCGGAGTCACCTAGTGCAG,5510 fluorescence intensity (a.u.)
15,CTCTTGACCAGCCGAGCGCACCGTCATCAGGCTACATCTCCGGAGTCACCTAGTGCAG,5290 fluorescence intensity (a.u.)
16,TGTGATGTGGGCATGCGTGTGCGCACGTGTTCTATTGGTGCGGAGTCACCTAGTGCAG,17600 fluorescence intensity (a.u.)
17,TAGATCAATGATGTTGCATGCAACTCACGCGACACATGGTCGGAGTCACCTAGTGCAG,40000 fluorescence intensity (a.u.)
18,GGGCGGAGCGGGGCGGAGGGAGAGGAGGGAGAGGAGGGAGCGGAGTCACCTAGTGCAG,4920 fluorescence intensity (a.u.)
19,GTGTAGTTACCTTCTCGTAGGTGTCATCGAGGATGATGGCCGGAGTCACCTAGTGCAG,3910 fluorescence intensity (a.u.)
20,AAACGCCAACGCCATACTCCACCTGACCTCACACTCGCACCGGAGTCACCTAGTGCAG,3290 fluorescence intensity (a.u.)
21,GCCACGCCCAACCCGTGTCACTGTCACGTGGGCCCCACCCCGGAGTCACCTAGTGCAG,7720 fluorescence intensity (a.u.)
22,CAGTGCTAGGGAAGCGACCAATGATGGATAGTGGGAGGCACGGAGTCACCTAGTGCAG,45600 fluorescence intensity (a.u.)

row,Sequence,binding signal
1,CACCTGCAGCTGCCACGTCAGAGCCACGTCGGATTCCAACCGGAGTCACCTAGTGCAG,40800 fluorescence intensity (a.u.)
2,AATCCGAGTAGTCATTGTCGTTTCCATGCAGAATTATGGTCGGAGTCACCTAGTGCAG,4030 fluorescence intensity (a.u.)
3,GACCCTGCCGCCCTCCATTTGGGCGGCAAGCTGACGTGGCCGGAGTCACCTAGTGCAG,32700 fluorescence intensity (a.u.)
4,GGGGAAGGAGAAGAGGAAGGAGAGGGGAGGAGGAGGAGGGCGGAGTCACCTAGTGCAG,3770 fluorescence intensity (a.u.)
5,CTTGTCTAGTCCAGGACAACTGGGATGATTGAGCACCAGTCGGAGTCACCTAGTGCAG,3170 fluorescence intensity (a.u.)
6,TTAGTATGTGATTAATTTAGTATTAATTATTTAACTATAACGGAGTCACCTAGTGCAG,31900 fluorescence intensity (a.u.)
7,CTTCAGTCCCGGTTGGTAAGGCTCAGCCGGCCACGTGGCTCGGAGTCACCTAGTGCAG,17200 fluorescence intensity (a.u.)
8,CCGGCCCAACACCACTAACACGTTCAGCCCCAATCCCCAACGGAGTCACCTAGTGCAG,42400 fluorescence intensity (a.u.)
9,AATAAGTAGTTGGTGATACGTGTTAGCCACGAGGCATATACGGAGTCACCTAGTGCAG,4020 fluorescence intensity (a.u.)
10,CATAGCCCTCTGTCGCGGGCGCCGCTGTCCACCGTCCTCCCGGAGTCACCTAGTGCAG,43900 fluorescence intensity (a.u.)
11,AAAGCGTTCCGCGGCGCCGCCGTGGCGTCCGGCGTCCGGCCGGAGTCACCTAGTGCAG,3900 fluorescence intensity (a.u.)
12,GCGGAGCCGACGCGGCGGCGATGCTCGGCCGCGTGGCGGTCGGAGTCACCTAGTGCAG,3840 fluorescence intensity (a.u.)
13,GTTATCGTCATTACGTCAATACGTGTTTTCGAAAATAATTCGGAGTCACCTAGTGCAG,4860 fluorescence intensity (a.u.)
14,GCGAGGGGCGGGGAGAGCAGCGGCGGCGGCGGAGCGCGGCCGGAGTCACCTAGTGCAG,39200 fluorescence intensity (a.u.)
15,TGTTTGTATAATTTTGAGTTATCAACAGTCGCGATGGAGACGGAGTCACCTAGTGCAG,24900 fluorescence intensity (a.u.)
16,TTAGCAACCTATCGTCATAGAGAGACCCAATGAACCCTTGCGGAGTCACCTAGTGCAG,3860 fluorescence intensity (a.u.)
17,CTGCTTGAATCCTTCTCGCTGAGCTGGCCTGCAGCCTTTTCGGAGTCACCTAGTGCAG,7190 fluorescence intensity (a.u.)
18,GGAGGAGTGGTCGCCGGGGATCATCGCGCGGCGTCACCGGCGGAGTCACCTAGTGCAG,3570 fluorescence intensity (a.u.)
19,AAGTTTGGCTGTATTTATTCCACACCATAATTGAAAGTTTCGGAGTCACCTAGTGCAG,3160 fluorescence intensity (a.u.)
20,TACGAATTATGTAATTTGTTTTGTTATTAGTGTACATCTACGGAGTCACCTAGTGCAG,4070 fluorescence intensity (a.u.)
21,AAAGAGATTATGCGGATATGCCCTTGCAAACCGGGGCAGTCGGAGTCACCTAGTGCAG,49900 fluorescence intensity (a.u.)
